Results from the OligoGym collection.
Note: reference of the scale not given here.

What follows are sequences tested against ASPRV1 (assay: pooled miR-30 sensor sort-seq; sequence = guide strand). Conditions: shRNA.
TGAGATAGTAGCCCTTACCCAT showed a sensor-assay potency score (higher = more potent) of -0.959.
TCTTTCAGGAACCTTAGCTTGG gave a sensor-assay potency score (higher = more potent) of -0.57.
In the case of TTTCAGGAACCTTAGCTTGGTG, the sensor-assay potency score (higher = more potent) is reported as -0.909.
Work on TCATTGATGACTTCAAAGCTGT yielded a sensor-assay potency score (higher = more potent) of -0.318.
TTCAGGAACCTTAGCTTGGTGA gave a sensor-assay potency score (higher = more potent) of -1.12.
Work on TTCAGCACCATTGGCCACCTTT yielded a sensor-assay potency score (higher = more potent) of -0.724.
Work on TTGCCTAGGGACACCGCTGTAT yielded a sensor-assay potency score (higher = more potent) of -1.05.
In the case of TTGAGTCTTTGTCATCAACAGC, the sensor-assay potency score (higher = more potent) is reported as -1.26.
Sequence TAGCTTGGTGATATGGTCCCAA has a sensor-assay potency score (higher = more potent) of 0.0777.
In the case of ATTGATGACTTCAAAGCTGTGC, the sensor-assay potency score (higher = more potent) is reported as 0.217.

The sequences below were run against ASTE1 in the same assay as above. Conditions: shRNA.
TAGAACAGCTGGTATTCTGTTT gave a sensor-assay potency score (higher = more potent) of -0.362.
In the case of TTGAATTTGATCTACCTTTTGG, the sensor-assay potency score (higher = more potent) is reported as -0.435.
In the case of TTCATTACTATGATCTTCCACA, the sensor-assay potency score (higher = more potent) is reported as -0.12.
With TTATCTAGTGCTTCGGTAGGGT the sensor-assay potency score (higher = more potent) was 0.589.
In the case of TTGAACTGAAGCAAAGACGGTG, the sensor-assay potency score (higher = more potent) is reported as 0.0207.
TAGCTTTGCTTTGGTCTCGGTG showed a sensor-assay potency score (higher = more potent) of -0.912.
With TTTTTGAATTTGATCTACCTTT the sensor-assay potency score (higher = more potent) was -0.342.
TATTCTTCCATGGAACAGCAGA showed a sensor-assay potency score (higher = more potent) of -0.626.
TAGATATTCATAAAGTTGCTTA gave a sensor-assay potency score (higher = more potent) of -0.483.
For TTATCTGAAATGTCACATCCTC, the sensor-assay potency score (higher = more potent) was 0.002.
Work on TTTTTTTTTGAATTTGATCTAC yielded a sensor-assay potency score (higher = more potent) of -0.318.
TTTTCAACCATTAACAACCCAA was tested, and the sensor-assay potency score (higher = more potent) was -0.22.
